# Experimental data published in PubChem BioAssay.
# The source made the active and inactive calls.
# Assays:
# [1] = test system: PRMT1 (protein arginine N-methyltransferase 1); experiment: PRMT1 binders on small-molecule microarrays, primary screen, biochemical, small-molecule microarray, 635 nm fluorescence (AID 1088); conditions: small-molecule microarray binding, higher = more signal;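 note: binding of Prmt1 protein to compounds spotted on small-molecule microarray slides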
# [2] = yeast growth modulation, basal conditions, primary screen, YJM789 clinical isolate, OD600, 24 h (AID 1089);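 note: growth of clinical yeast isolate S. cerevisiae YJM 789 seeded 1000 cells per well; test concentration not given here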; conditions: S. cerevisiae YJM789 growth, higher = more signal, called active from +8 up or from −8 down
# [3] = fission yeast growth modulation, primary screen, strain 972, OD600, 24 h, no modulator (AID 1090);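 note: basal condition with compound alone and no growth modifier present; test concentration not given here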; conditions: S. pombe 972 growth, higher = more signal, called active from +8 up or from −8 down
# [4] = S. cerevisiae growth modulation with rapamycin, primary screen, strain BY4716, OD600, 96 h (AID 1091); conditions: higher = more signal, called active from +8 up or from −8 down; note: test concentration not given here
# [5] = molecular target: Torsin-1A-interacting protein 2 (Homo sapiens) (UniProt Q8NFQ8); experiment: LULL1 binders on small-molecule microarray, primary screen, cell lysate, human LULL1 lysate, 635/667 nm fluorescence (AID 1092); conditions: hLULL1 lysate binding, 635 nm fluorescence, higher = more signal;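 note: probe is lysate of COS7 cells overexpressing human LULL1; score merges per-feature 667 nm fluorescence with signal-to-noise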
# Sequence of Torsin-1A-interacting protein 2 (Homo sapiens) (Q8NFQ8 whole entry, looked up): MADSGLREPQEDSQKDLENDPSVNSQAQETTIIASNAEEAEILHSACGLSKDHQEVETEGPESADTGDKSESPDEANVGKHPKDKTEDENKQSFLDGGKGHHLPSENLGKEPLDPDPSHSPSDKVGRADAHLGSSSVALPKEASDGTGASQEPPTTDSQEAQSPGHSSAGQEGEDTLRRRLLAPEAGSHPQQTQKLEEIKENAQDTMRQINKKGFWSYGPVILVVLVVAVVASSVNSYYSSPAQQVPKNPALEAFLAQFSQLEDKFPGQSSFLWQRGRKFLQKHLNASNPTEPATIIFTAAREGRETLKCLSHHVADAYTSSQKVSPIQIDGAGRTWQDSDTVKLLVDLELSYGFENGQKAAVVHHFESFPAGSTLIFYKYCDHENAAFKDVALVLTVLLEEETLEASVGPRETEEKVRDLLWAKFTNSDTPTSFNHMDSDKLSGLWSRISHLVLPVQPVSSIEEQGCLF
# [6] = E. coli growth modulation, two-sided OD650, primary screen, E. coli filamentation project, strain DRC41, 24 h (AID 1093); conditions: OD650, 24 h, higher = more signal, called active from +8 up or from −8 down;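 note: MC1000 strain lacking acrAB efflux and sulA so SOS filamentation is blocked; test concentration not given here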
# [7] = small-molecule microarray binders of probe aLefty2, primary screen, biochemical, biotinylated probe, 635/667 nm fluorescence (AID 1094); conditions: higher = more signal;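 note: score merges spot fluorescence near 667 nm with spot signal-to-noise ratio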
# [8] = test system: Noggin (protein binding on small-molecule microarray); experiment: Noggin binders on small-molecule microarray, primary screen, biochemical, 635/667 nm fluorescence (AID 1095); conditions: 635 nm fluorescence, higher = more signal;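 note: score merges 667 nm feature fluorescence with signal to noise over triplicate slides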
# [9] = molecular target: Neurogenic locus notch homolog protein 3 (Homo sapiens) (UniProt Q9UM47); experiment: NOTCH3 binders on small-molecule microarray, primary screen, biochemical, 635/667 nm fluorescence (AID 1096); conditions: NOTCH3 binding, 635 nm fluorescence, higher = more signal
# Sequence of Neurogenic locus notch homolog protein 3 (Homo sapiens) (Q9UM47 whole entry, looked up): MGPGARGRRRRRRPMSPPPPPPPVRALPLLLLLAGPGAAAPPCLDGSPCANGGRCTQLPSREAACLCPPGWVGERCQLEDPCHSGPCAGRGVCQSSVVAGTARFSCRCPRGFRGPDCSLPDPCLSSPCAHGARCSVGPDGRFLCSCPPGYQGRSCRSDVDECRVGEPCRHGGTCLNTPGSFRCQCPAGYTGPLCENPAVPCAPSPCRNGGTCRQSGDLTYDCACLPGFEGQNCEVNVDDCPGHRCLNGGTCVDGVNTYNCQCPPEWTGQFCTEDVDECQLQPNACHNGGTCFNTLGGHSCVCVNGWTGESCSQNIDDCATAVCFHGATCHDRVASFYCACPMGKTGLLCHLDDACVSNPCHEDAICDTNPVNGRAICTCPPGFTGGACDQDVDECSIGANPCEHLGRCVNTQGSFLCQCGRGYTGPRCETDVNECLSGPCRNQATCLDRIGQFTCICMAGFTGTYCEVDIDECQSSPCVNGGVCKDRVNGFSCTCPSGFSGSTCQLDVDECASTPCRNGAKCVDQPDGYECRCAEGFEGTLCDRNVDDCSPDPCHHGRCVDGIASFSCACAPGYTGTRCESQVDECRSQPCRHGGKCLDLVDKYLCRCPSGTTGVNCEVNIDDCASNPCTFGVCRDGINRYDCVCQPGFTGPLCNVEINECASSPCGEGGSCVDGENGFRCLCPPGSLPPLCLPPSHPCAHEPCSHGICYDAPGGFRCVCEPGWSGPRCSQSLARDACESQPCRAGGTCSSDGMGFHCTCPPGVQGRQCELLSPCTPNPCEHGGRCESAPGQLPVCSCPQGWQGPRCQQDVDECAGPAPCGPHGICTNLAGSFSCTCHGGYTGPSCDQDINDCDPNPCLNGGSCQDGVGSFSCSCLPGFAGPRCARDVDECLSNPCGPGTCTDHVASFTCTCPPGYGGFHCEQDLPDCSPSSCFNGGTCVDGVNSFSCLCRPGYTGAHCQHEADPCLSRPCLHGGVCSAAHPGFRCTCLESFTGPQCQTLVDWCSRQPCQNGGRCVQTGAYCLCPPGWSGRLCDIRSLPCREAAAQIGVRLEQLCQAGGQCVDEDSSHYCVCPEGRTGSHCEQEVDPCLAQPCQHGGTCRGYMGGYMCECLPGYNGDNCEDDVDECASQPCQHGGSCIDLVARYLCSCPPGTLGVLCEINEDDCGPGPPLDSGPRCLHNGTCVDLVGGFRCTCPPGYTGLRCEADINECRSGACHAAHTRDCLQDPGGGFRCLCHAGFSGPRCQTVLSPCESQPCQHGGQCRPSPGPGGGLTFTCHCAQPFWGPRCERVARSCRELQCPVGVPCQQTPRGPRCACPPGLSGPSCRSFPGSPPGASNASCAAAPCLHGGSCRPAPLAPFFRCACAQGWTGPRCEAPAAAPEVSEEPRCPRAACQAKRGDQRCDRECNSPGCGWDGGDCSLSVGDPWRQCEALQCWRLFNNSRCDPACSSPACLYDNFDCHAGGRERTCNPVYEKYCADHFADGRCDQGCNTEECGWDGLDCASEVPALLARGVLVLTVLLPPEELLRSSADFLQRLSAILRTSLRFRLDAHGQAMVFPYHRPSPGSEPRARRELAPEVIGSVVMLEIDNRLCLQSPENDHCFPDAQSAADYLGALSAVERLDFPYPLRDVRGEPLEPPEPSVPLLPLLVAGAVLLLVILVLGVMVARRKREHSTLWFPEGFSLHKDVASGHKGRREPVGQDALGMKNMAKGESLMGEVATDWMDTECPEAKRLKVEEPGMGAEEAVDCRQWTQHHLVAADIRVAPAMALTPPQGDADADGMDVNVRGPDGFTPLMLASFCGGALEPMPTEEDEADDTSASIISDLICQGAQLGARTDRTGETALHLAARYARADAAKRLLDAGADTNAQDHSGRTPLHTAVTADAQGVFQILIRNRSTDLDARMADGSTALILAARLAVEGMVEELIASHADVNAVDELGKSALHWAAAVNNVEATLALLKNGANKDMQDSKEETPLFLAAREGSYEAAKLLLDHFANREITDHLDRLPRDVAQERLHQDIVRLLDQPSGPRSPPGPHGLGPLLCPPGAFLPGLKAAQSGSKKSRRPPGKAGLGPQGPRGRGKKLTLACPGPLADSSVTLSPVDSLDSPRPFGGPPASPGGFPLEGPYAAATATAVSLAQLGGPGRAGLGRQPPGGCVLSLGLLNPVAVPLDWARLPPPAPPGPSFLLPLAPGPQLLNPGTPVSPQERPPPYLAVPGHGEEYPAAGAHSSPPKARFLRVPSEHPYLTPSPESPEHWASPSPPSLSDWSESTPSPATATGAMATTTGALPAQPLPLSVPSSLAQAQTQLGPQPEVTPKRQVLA
# [10] = small-molecule microarray binders of probe aEGFR, primary screen, biochemical, biotinylated probe, 635/667 nm fluorescence (AID 1097); conditions: higher = more signal;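 note: probe is a biotinylated anti-EGFR antibody binding compounds printed on slides; score combines fluorescence near 667 nm and signal to noise of each spot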
# [11] = test system: Plasmodium falciparum Sir2 (PF13_0152, Sir2A); experiment: pfSir2 binders on small-molecule microarrays, primary screen, biochemical, small-molecule microarray, 635 nm fluorescence (AID 1098); conditions: small-molecule microarray binding, fluorescence 635 nm; higher = more signal;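 note: score merges spot fluorescence intensity with its signal-to-noise ratio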
# [12] = small-molecule microarray binders of probe aDKK1, primary screen, biochemical, biotinylated probe, 635/667 nm fluorescence (AID 1099); conditions: higher = more signal;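 note: score merges 667nm spot fluorescence with signal to noise across triplicate slides; reference of the scale not given here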
# [13] = small-molecule microarray binders of probe aCHRDL2, primary screen, biochemical, biotinylated probe, 635/667 nm fluorescence (AID 1100); conditions: higher = more signal
# [14] = splicing luciferase reporter signal modulators, primary screen, spliceosome inhibition project, cell-based, HEK293, splice +/- reporter (AID 1101); conditions: luminescence, 24 h, higher = more signal, called active from +8 up or from −8 down;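 note: HEK293 cells carrying a splicing-competent luciferase reporter gene; test concentration not given here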
# [15] = molecular target: Fibroblast growth factor 10 (Homo sapiens) (UniProt O15520); experiment: FGF10 binders on small-molecule microarrays, primary screen, biochemical, small-molecule microarray, 635 nm fluorescence (AID 1102); conditions: FGF10 binding, fluorescence 635 nm, higher = more signal
# Sequence of Fibroblast growth factor 10 (Homo sapiens) (O15520 whole entry, looked up): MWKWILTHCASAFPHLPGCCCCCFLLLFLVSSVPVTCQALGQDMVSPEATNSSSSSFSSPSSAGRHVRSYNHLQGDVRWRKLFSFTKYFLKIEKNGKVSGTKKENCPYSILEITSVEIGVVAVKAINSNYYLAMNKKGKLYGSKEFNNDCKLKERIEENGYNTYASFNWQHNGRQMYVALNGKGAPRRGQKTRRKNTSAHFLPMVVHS
# [16] = test system: glycogen synthase kinase-3 (GSK3A per assay name; protocol says GSK3B); experiment: GSK3 binders on small-molecule microarrays, primary screen, biochemical, small-molecule microarray, 635 nm fluorescence, GSK3A (AID 1103); conditions: small-molecule microarray binding, fluorescence 635 nm; higher = more signal; note: the record names both GSK3A and GSK3B
# [17] = molecular target: Epidermal growth factor receptor (Homo sapiens) (UniProt P00533); experiment: EGFR binders on small-molecule microarrays, primary screen, biochemical, small-molecule microarray, 635 nm fluorescence (AID 1104); conditions: EGFR binding, higher = more signal;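 note: score merges 667 nm emission intensity with spot signal to noise over triplicate slides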
# Sequence of Epidermal growth factor receptor (Homo sapiens) (P00533 whole entry, looked up): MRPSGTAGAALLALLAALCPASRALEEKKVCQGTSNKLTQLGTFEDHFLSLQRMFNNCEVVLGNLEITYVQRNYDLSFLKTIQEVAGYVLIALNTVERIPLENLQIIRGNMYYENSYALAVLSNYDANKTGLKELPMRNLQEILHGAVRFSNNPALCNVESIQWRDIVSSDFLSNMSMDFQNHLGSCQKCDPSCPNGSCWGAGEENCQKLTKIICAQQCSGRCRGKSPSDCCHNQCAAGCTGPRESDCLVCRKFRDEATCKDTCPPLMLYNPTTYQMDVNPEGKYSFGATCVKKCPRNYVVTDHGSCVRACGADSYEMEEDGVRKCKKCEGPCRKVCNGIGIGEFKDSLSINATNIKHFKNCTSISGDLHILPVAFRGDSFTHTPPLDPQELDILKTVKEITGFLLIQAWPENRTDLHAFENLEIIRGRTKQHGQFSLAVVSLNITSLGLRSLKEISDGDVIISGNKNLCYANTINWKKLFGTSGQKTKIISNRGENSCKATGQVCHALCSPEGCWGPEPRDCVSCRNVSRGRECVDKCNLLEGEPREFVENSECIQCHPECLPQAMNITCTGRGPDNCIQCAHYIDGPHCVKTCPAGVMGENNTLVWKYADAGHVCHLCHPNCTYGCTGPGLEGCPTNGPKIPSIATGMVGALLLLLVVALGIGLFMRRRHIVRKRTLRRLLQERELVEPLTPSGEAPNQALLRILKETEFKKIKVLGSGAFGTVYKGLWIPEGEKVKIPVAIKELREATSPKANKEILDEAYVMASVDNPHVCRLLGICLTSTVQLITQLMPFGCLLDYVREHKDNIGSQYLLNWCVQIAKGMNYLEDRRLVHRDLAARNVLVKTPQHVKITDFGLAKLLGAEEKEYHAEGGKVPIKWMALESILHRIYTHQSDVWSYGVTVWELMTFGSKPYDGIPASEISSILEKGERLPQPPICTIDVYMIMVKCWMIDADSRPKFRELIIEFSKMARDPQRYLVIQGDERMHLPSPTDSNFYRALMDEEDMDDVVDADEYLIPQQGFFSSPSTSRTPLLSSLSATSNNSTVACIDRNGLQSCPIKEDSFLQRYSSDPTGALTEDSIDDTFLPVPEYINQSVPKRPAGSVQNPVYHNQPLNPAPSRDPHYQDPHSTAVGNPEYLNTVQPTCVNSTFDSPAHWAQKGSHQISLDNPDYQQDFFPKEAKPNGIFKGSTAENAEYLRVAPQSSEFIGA
# [18] = molecular target: Follistatin-related protein 3 (Homo sapiens) (UniProt O95633); experiment: FSTL3 binders on small-molecule microarrays, primary screen, biochemical, small-molecule microarray, 635 nm fluorescence (AID 1105); conditions: FSTL3 binding, higher = more signal;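 note: score merges emission near 667 nm and signal to noise per printed spot across three slides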
# Sequence of Follistatin-related protein 3 (Homo sapiens) (O95633 whole entry, looked up): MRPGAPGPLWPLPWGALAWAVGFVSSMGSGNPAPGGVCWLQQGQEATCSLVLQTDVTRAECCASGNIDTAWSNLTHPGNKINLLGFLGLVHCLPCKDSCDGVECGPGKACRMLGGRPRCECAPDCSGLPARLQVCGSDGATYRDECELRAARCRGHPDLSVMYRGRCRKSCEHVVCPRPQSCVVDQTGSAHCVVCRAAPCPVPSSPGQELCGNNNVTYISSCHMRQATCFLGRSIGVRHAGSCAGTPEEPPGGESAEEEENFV
# [19] = molecular target: Dickkopf-related protein 1 (Homo sapiens) (UniProt O94907); experiment: DKK1 binders on small-molecule microarrays, primary screen, biochemical, small-molecule microarray, 635 nm fluorescence scan (AID 1106); conditions: DKK1 binding, higher = more signal;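 note: score merges emission near 667 nm with signal to noise over three replicate slides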
# Sequence of Dickkopf-related protein 1 (Homo sapiens) (O94907 whole entry, looked up): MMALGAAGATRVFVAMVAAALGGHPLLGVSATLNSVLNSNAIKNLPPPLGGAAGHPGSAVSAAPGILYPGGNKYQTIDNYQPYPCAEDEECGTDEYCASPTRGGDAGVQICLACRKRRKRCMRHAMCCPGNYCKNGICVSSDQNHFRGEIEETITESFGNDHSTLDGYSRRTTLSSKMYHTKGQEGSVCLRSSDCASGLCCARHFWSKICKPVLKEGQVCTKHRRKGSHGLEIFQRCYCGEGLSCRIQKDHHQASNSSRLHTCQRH
# [20] = test system: Inhibin beta A chain (activin A); experiment: INHBA (activin A) binders on microarrays, primary screen, biochemical, small-molecule microarray, 635 nm fluorescence scan (AID 1107); conditions: small-molecule microarray binding, higher = more signal;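 note: mouse activin A protein probed at 4.33 µg/mL on printed slides; score merges bound-protein fluorescence near 667 nm with spot signal-to-noise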
Compound,composite z-score [1],z-score [2],z-score [3],z-score [4],composite z-score [5],z-score [6],composite z-score [7],composite z-score [8],composite z-score [9],composite z-score [10],composite z-score [11],composite z-score [12],composite z-score [13],z-score [14],composite z-score [15],composite z-score [16],composite z-score [17],composite z-score [18],composite z-score [19],composite z-score [20]
COCCOC(=O)N1C(=O)[C@@]2(c3cc(C#CCC(C(=O)OC)C(=O)OC)ccc31)[C@H](C(=O)NC[C@H](O)c1ccccc1)[C@H]1C(=O)O[C@H](c3ccccc3)[C@H](c3ccccc3)N1[C@@H]2c1ccc(OCCO)cc1,1.56,2.22 (inactive),2.7 (inactive),7 (inactive),2.08,0.6 (inactive),-0.109,1.69,1.04,0.0097,1.18,-0.0002,-0.132,0.28 (inactive),1.04,1.35,0.97,1.09,0.909,0.534
[N-]=[N+]=NCc1ccccc1[C@@H]1OC(c2ccc(OCCCO)cc2)=N[C@]1(Cc1ccccc1)C(=O)NCCN1CCOCC1,1.53,0.469 (inactive),0.75 (inactive),0.83 (inactive),2.92,1.11 (inactive),0.242,0.512,1.09,0.591,1.03,0.657,0.58,0.0496 (inactive),0.868,0.616,-0.102,0.567,-0.383,0.798
CCCCCCCCCCC(O)C1C=CC2C(=O)N(c3ccccc3)C(=O)C2N1Nc1ccccc1F (stereo not given),0.545,0.536 (inactive),0.849 (inactive),1.62 (inactive),1.59,-1.47 (inactive),-0.0713,-1.47,-0.277,-0.0576,0.565,0.0158,0.973,1.25 (inactive),-0.387,-0.676,-0.571,-0.292,-0.867,1.21
CCCCC(=C=CC[C@H](O)c1ccc(OCCO)cc1)C[C@H](O)COCc1ccccc1,0.857,0.85 (inactive),-1.43 (inactive),-0.374 (inactive),1.36,0.125 (inactive),-0.116,0.395,-0.36,0.0028,1.07,-0.221,-0.0323,-0.639 (inactive),0.793,-0.171,-0.304,-0.603,-0.259,1.12
CC=CC(O)C1C=CC2C(=O)NC(=O)C2N1Nc1ccccn1 (stereo not given),1.36,0.43 (inactive),1.99 (inactive),0.544 (inactive),0.871,-0.565 (inactive),0.0261,0.26,0.542,-0.257,0.733,-0.0419,-0.185,1.12 (inactive),0.22,0.717,0.673,0.6,0.697,1.25
C=C(C(=O)CC[C@H](OC(=O)c1ccccc1-c1ccccc1C(=O)O)c1ccccc1OCCO)C(C)C,1.41,0.574 (inactive),-0.788 (inactive),-0.927 (inactive),1.46,0.968 (inactive),-0.199,0.695,0.257,-0.194,1.01,-0.175,-0.459,-0.456 (inactive),0.238,0.304,-0.388,0.176,0.273,1.16
C=CCC(OC(C)=O)[C@@H]1[C@@H](N(Cc2ccc(-c3ccccc3)cc2)C(=O)Cc2ccc(F)cc2)c2cc(OCCCO)ccc2N1C(=O)Cc1ccc2ccccc2c1 (stereo not given in full),-0.848,-0.106 (inactive),0.412 (inactive),0.0926 (inactive),2.46,0.708 (inactive),0.385,0.115,0.151,-0.0828,-0.261,-0.0697,0.652,-0.681 (inactive),-0.13,-0.199,-0.113,-0.507,-0.117,1.3
[N-]=[N+]=NCc1ccccc1[C@@H]1OC(c2ccc(OCCCO)cc2)=N[C@]1(Cc1ccccc1N=[N+]=[N-])C(=O)NCCN1CCOCC1,1.55,-0.563 (inactive),-4.92 (inactive),-0.889 (inactive),3.26,0.118 (inactive),0.0814,1.6,1.05,0.0809,1.54,0.251,0.851,-0.312 (inactive),1.51,1.34,0.218,1.23,0.331,0.533
CCCCCN1CC=CC23O[C@@H]4/C=C\CCC(C)OC(=O)C4[C@H]2C(=O)N(CCCCCCO)[C@@H]3C1=O (stereo not given in full),0.523,0.735 (inactive),0.157 (inactive),-0.635 (inactive),1.79,1.24 (inactive),-0.119,0.296,0.109,-0.126,1.44,-0.219,0.248,-0.833 (inactive),-0.381,-0.459,-0.434,-0.303,-0.397,1.13
CCOC(=O)C1=C[C@@H](C(C)(C)C)N(S(=O)(=O)c2ccc(C)cc2)[C@H]1c1cccc(Cl)c1,1.4,1.74 (inactive),2.35 (inactive),3.04 (inactive),2.81,-0.695 (inactive),0.195,1.04,1.08,0.301,0.758,0.821,0.182,-0.517 (inactive),0.907,1.31,0.427,1.36,0.0675,-0.213
